# Bioassay records: PubChem, several laboratories
# Rows were chosen to be rich in hits. Some 0.51% of all compounds tested hit in one or more screens of this group.
# E coli growth-1: counter-screen for AddAB inhibitors: E. coli growth inhibition | 330,000 tested, 0.27% active | E. coli V3065 growth, OD600 absorbance, 18 h | AID 449728 | inhibition, % at 11.9 µM;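 active = inhibition above the campaign's mean inhibition across all tested compounds plus 3 SD, cut at about 9.9% in these data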;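 note: uninfected addAB+ strain grown without phage in ampicillin broth; 0% = DMSO wells and 100% = ciprofloxacin 0.95 µg/ml wells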
# E coli growth-2: E. coli growth inhibition. Escherichia coli growth, OD600, 23 h; stronger effect = lower value. OD600 absorbance (no concentration beside the values). 330,000 tested, 0.21% active;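 active = OD600 absorbance below the run mean of sample wells minus 3.6 SD, in any replicate, cut at about 0.56 in these data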
# Tat export inh: E. coli Tat transport inhibition; E. coli MC4100 TorA-mCherry Tat export, fluorescence; inhibition, % at 10 µM; 340,000 tested, 0.036% active;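 active = mean replicate inhibition at least 50% and at least half of replicates individually reaching 50%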;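 note: exported cargo escapes ClpAP degradation while cytoplasmic cargo is degraded and loses fluorescence; 0% = median of neutral control wells and 100% = median of NaSCN control wells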
# phage Ecoli inh: E. coli growth loss with phage present; growth absorbance; inhibition, % at 11.9 µM; 360,000 tested, 0.26% active; AID 651602; in the data active = inhibition above about 11%
# AddAB inh: less growth of phage-infected E. coli with AddAB; AID 435030; E. coli expressing H. pylori AddAB, absorbance growth; inhibition, % at 11.9 µM; 330,000 tested, 0.29% active; in the data active = inhibition above about 12%;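 note: 0% = vehicle wells of infected cells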
# AddAB conf: growth loss of T4-infected E. coli expressing H. pylori AddAB, confirmed. shares compounds with AddAB inh. E. coli V3065 expressing H. pylori AddAB, T4 phage, OD; T4 phage with gene 2 nonsense mutations. inhibition, % at 11.9 µM. 880 tested, 64% active;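 active = mean inhibition above a set limit taken from the earlier primary screen, cut at about 13% in these data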;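 note: higher means less bacterial growth since AddAB block lets phage replicate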
# RecBCD counter: counter-screen: growth loss of RecBCD+ E. coli with mutant T4 phage | shares compounds with AddAB inh | E. coli V66 + mutant T4 phage, OD growth | inhibition, % at 11.9 µM | 880 tested, 73% active;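 active = mean inhibition above the mean of solvent-only control wells plus 3 SD, cut at about 4% in these data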;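 note: optical density read after an 18 h incubation at 37 °C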
# bact viab count: counter-screen: bacterial growth inhibition; shares compounds with AddAB inh; bacterial viability, absorbance (AddAB counterscreen); inhibition, % at 11.9 µM; 880 tested, 35% active; in the data active = inhibition above about 25%
# * hit, by the source's call; ? = inconclusive; . = no result shown.
SMILES,E coli growth-1,E coli growth-2,Tat export inh,phage Ecoli inh,AddAB inh,AddAB conf,RecBCD counter,bact viab count
COc1cc2c(cc1OC)-c1nnc(C)n1C1(CCCC1)C2,11.5*,0.716,4.9,3.0,24.1*,1.6,0.7,1.1
O=C1C=C(O)c2c(O)cc(O)c(O)c2C1=O,8.7,0.771,22.4,10.5,13.4*,14.2*,9.8*,14.4
COc1ccc(C2CC=C(C(=O)O)C(c3ccc(F)cc3)N2S(=O)(=O)c2ccc(Cl)cc2)cc1 (configuration not stated),.,0.726,.,.,.,.,.,.
CCOC(=O)N/N=C\c1ccc([N+](=O)[O-])o1,26.1*,.,?,6.2,30.7*,97.5*,13.2*,29.0*
COc1cccc(/C=N/Nc2cc(-n3nc(C)cc3-c3ccccc3)ncn2)c1O,16.9*,.,-6.2,6.7,18.4*,9.7,8.8*,6.4
C=CCN(c1ccccc1)S(=O)(=O)c1cccc(C(=O)NNC(=O)c2ccccc2O)c1,-0.4,0.701,-3.8,4.6,12.2*,4.7,3.7,4.4
CCOC(=O)c1c(C)nc(C)c2c(=O)oc3ccccc3c12,99.0*,0.692,8.3,1.1,98.0*,-2.6,-1.7,-3.3
O=c1c2cc([N+](=O)[O-])ccc2sn1-c1ccccc1,.,.,.,3.9,.,.,.,.
O=C(Nc1ccccc1)Nc1ccc2snnc2c1,5.2,0.571,3.2,5.2,5.8,.,.,.
Cc1cc2ccccn2c1C(=O)c1cccc([N+](=O)[O-])c1,0.6,0.743,-3.8,2.1,0.7,.,.,.
CC1CN(C(C)CO)C(=O)c2cccc(NS(=O)(=O)c3ccc(F)cc3)c2OC1CN(C)C(=O)Nc1ccc2c(c1)OCO2 (configuration not stated),.,0.654,.,.,.,.,.,.
Cc1ccc(C(=O)NN=Cc2ccc(-c3ccc(Cl)cc3)o2)cn1,.,0.659,.,.,.,.,.,.
CCOC(=O)c1cn(C2CC2)c2c(F)c(NCCCN(C)C)c(F)cc2c1=O,7.6,0.654,1.3,1.3,13.2*,12.8*,0.9,3.8
O=C(CNc1cccc2ccccc12)N/N=C/c1ccc([N+](=O)[O-])o1,2.5,.,-20.7,3.1,13.7*,35.5*,2.9,6.3
CCCCOc1ccc(C(=O)NNC(=S)NC(=O)CC)cc1,-4.6,0.557,1.5,.,-6.7,.,.,.
CC(=O)OCC1=C(C(=O)O)N2C(=O)C(NC(=O)c3ccc(F)cc3)C2SC1 (configuration not stated),0.2,0.682,-3.0,1.5,-0.2,.,.,.
CCc1ccc(NC(=O)CC2C(=O)N(c3cccc(C)c3)C(=O)N2C2CC2)cc1 (configuration not stated),53.0*,0.779,-10.3,3.8,98.6*,-0.3,0.1,-2.1
CCCC(=O)NC(c1ccc2c(c1)OCO2)c1cc(Cl)c2cccnc2c1O (configuration not stated),23.7*,0.679,-5.4,.,22.7*,21.4*,22.1*,22.9
CC(CCC=CC(=O)O)OC1OC(C)C(O)CC1O (configuration not stated),.,0.62,.,.,.,.,.,.
Nc1c(S(=O)(=O)c2cccc(Cl)c2)c2nc3ccccc3nc2n1/N=C/c1ccc(O)c(O)c1,12.7*,.,.,.,14.9*,13.0*,13.4*,14.1
CCc1nnc(NS(=O)(=O)c2ccc(N=Cc3c(C)[nH]n(-c4ccc(Cl)cc4)c3=O)cc2)s1,8.9,.,-8.3,9.5,13.5*,8.5,7.0*,10.8
[O-][N+](=Cc1ccccc1)c1ccc(Br)cc1,.,0.621,.,.,.,.,.,.
Cc1ccc2c(c1)C1C(CO2)C(c2ccccc2)[C@@]2(C)C(=O)NC(C)C(=O)N12 (some centres not stated),.,0.701,.,.,.,.,.,.
Cc1cc(C)c(S(=O)(=O)N2CCOC2CNC(=O)C(=O)NCc2cccnc2)c(C)c1 (configuration not stated),33.6*,0.724,3.0,0.6,54.5*,-1.1,0.6,-1.5
O=c1c(O)c(-c2ccccc2)oc2ccccc12,.,.,0.1,10.2,.,.,.,.
SMILES,E coli growth-1,E coli growth-2,Tat export inh,phage Ecoli inh,AddAB inh,AddAB conf,RecBCD counter,bact viab count
COc1cccc(Cn2nnc(C(=O)NCc3ccc(F)cc3)c2N)c1,9.3,0.745,-4.4,3.8,20.8*,1.2,0.0,-4.1
CC(C)CN1CCC(=O)N(C(COc2ccccc2)c2ccccc2)CC1 (configuration not stated),.,0.67,.,.,.,.,.,.
O=C(Nc1ccccn1)c1ccc([N+](=O)[O-])o1,72.5*,0.53,-10.6,.,98.2*,56.8*,17.4*,62.3*
N#Cc1ccc(-c2nc3cc(Cl)ccc3c(=O)n2O)cc1,-8.5,0.63,3.3,-6.1,-6.9,.,.,.
Nc1nc(Cl)nc2c1ncn2C1CCC(CO)O1 (configuration not stated),.,.,.,2.7,.,.,.,.
CCCOc1ccc(S(=O)(=O)n2cc(F)c(=O)[nH]c2=O)cc1,6.4,0.692,2.1,3.3,13.1*,10.7,0.9,5.4
O=C(Nc1nc(-c2cccs2)c(C(=O)C(F)(F)F)s1)c1ccco1,95.9*,0.672,1.4,6.1,98.7*,-3.2,-0.1,-1.3
COc1cc(CNC(=O)c2ccc3oc(C(C)C)nc3c2)cc(OC)c1,9.3,0.607,-24.6,10.8,14.0*,6.8,6.4*,3.9
Cc1cc(C)cc(NC(=O)c2ccc([N+](=O)[O-])o2)c1,.,0.558,-4.9,9.6,.,.,.,.
CC(C)CNC(=S)NC(=O)c1csc([N+](=O)[O-])c1,-1.0,0.567,-15.2,0.8,4.0,.,.,.
COc1ccc2cc(C(c3nnnn3C3CCCCC3)N3CCCCCC3)c3nnnn3c2c1 (configuration not stated),0.2,0.728,-5.9,0.5,0.4,.,.,.
Cc1ccc(S(=O)(=O)N2CCC(C(=O)NNC(=O)c3ccccc3O)CC2)cc1C,9.1,0.7,-8.5,7.2,13.7*,11.8,9.4*,13.2
O=C(CN1CCCc2ccccc21)N/N=C/c1c(O)ccc2ccccc12,11.2*,.,-6.4,8.4,15.0*,1.7,5.3*,-0.1
Cc1ccc2ccc(C(Nc3ccccn3)c3ccccc3)c(O)c2n1 (configuration not stated),-3.1,0.801,-2.7,8.2,2.9,.,.,.
CCOC1OC(C(=O)N2CCN(C)CC2)=CC(c2ccc(Br)cc2)C1CCCO (configuration not stated),.,0.66,.,.,.,.,.,.
COc1ccc(C2CC(c3ccccc3)Oc3cc(OC)cc(OC)c32)cc1 (configuration not stated),.,0.719,.,.,.,.,.,.
O=C(Nc1nnc(C(F)(F)F)s1)c1ccc(Br)s1,9.4,0.616,-3.5,3.7,13.5*,3.5,6.7*,1.0
COc1ccccc1-[n+]1c(C)cc(/C=C2\Sc3ccccc3N2C)cc1C,19.4*,0.356*,-7.4,13.3*,22.9*,33.3*,17.6*,29.7*
O=C(Nc1ncccn1)c1ccc([N+](=O)[O-])o1,9.2,0.49*,6.5,13.5*,59.8*,95.9*,5.6*,18.2
